Common to all, as to assay: DAPPL (digital affinity profiling via proximity ligation, sequencing); 10 mM Tris-HCl pH 7.5, 50 mM NaCl, 1 mM DTT, 4% glycerol, room temperature, 30 min; GST-TFs on glutathione beads, 16-mer random dsDNA library, 0.1% formaldehyde crosslink after washing; high values mean tight binding
The target of one assay is T1, FEV (Homo sapiens, UniProt Q99581 1-238).
T1 sequence: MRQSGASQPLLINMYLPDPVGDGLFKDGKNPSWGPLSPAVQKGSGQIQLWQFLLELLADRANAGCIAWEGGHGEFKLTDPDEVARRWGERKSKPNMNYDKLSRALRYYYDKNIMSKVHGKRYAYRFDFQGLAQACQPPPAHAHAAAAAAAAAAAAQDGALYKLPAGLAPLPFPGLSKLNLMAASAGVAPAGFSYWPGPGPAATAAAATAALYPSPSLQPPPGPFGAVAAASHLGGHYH
Conditions: protein: recombinant; tags: N-terminal GST; dsDNA, one strand shown. A digest of the protocol:
(§1)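 In yeast, human transcription factors were expressed with a GST fusion, then pulled down on glutathione beads and given DNA barcodes. Pooled with a tag-only sample, they were exposed to 200 nmole of a 16-mer random double-stranded DNA library (Tris/NaCl/DTT/glycerol buffer, room temperature, 30 min), washed, crosslinked with 0.1% formaldehyde, proximity-ligated using BsaI/T4 ligase for 1 h at 37 °C, PCR-amplified and read on an Illumina NextSeq500. Each hexamer's frequency of reads for a factor, divided by the matching frequency for the tag-only sample, gives the binding signal.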

The next assay deals with ETV5 (Homo sapiens, UniProt P41161 1-510). The note with it: protein: recombinant; tags: N-terminal GST; dsDNA, one strand shown. A digest of the protocol:
as §1

The next assay deals with HSF1 (Homo sapiens, UniProt Q00613 1-529). Conditions: protein: recombinant; tags: N-terminal GST; chain copies: 3; dsDNA, one strand shown. The method in brief: as §1
The next assay concerns the target T2, SPIC (Homo sapiens, UniProt Q8N5J4 1-248).
T2 sequence: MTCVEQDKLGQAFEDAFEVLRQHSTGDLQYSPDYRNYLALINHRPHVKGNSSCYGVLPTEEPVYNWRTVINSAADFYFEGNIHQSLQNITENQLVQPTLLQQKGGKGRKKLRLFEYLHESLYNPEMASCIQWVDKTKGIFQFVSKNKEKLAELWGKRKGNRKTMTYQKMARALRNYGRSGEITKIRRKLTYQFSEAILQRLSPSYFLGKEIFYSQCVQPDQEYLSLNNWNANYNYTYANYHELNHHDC
Conditions: protein: recombinant; tags: N-terminal GST; dsDNA, one strand shown. The method in brief: as §1

For another assay, the target named is ELF4 (Homo sapiens, UniProt Q99607 1-663). The note with it: protein: recombinant; tags: N-terminal GST; dsDNA, one strand shown. A digest of the protocol: as §1
In the next assay the target is T3, ELK4 (Homo sapiens, UniProt P28324-2 1-405).
T3 sequence: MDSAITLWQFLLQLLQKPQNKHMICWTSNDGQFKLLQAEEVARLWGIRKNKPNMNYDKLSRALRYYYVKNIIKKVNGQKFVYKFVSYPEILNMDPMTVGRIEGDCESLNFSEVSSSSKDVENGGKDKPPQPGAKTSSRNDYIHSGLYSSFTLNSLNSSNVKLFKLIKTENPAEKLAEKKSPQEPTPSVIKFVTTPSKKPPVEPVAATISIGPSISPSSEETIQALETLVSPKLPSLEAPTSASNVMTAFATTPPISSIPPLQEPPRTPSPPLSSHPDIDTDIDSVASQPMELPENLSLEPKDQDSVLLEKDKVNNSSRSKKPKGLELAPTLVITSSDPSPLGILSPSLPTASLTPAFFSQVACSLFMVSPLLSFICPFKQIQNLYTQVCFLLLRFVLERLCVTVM
Conditions: protein: recombinant; tags: N-terminal GST; dsDNA, one strand shown. The method in brief:
as §1

The next assay has as its target T4, ETV2 (Homo sapiens, UniProt O00321 1-342).
T4 sequence: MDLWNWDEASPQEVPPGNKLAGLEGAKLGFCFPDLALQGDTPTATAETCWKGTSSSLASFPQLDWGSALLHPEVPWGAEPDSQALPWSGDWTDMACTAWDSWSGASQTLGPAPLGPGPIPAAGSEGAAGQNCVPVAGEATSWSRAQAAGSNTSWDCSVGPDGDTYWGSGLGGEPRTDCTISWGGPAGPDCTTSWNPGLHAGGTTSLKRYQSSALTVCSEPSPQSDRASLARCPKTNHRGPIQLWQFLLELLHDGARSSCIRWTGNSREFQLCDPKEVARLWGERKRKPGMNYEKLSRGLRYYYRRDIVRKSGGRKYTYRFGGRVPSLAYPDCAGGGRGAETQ
The note with it: protein: recombinant; tags: N-terminal GST; dsDNA, one strand shown. A digest of the protocol: as §1

The next assay deals with T5, ELF3 (Homo sapiens, UniProt P78545 1-371).
T5 sequence: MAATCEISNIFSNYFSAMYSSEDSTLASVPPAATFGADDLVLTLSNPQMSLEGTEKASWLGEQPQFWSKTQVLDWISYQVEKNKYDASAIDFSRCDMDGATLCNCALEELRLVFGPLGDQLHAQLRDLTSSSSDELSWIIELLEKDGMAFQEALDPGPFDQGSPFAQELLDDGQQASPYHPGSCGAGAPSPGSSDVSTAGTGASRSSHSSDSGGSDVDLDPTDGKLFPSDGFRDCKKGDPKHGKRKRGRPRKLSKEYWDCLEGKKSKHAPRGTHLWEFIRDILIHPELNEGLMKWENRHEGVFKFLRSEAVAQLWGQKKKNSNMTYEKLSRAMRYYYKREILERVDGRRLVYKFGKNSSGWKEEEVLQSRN
The note with it: protein: recombinant; tags: N-terminal GST; dsDNA, one strand shown. A digest of the protocol: as §1

In the next assay the target is CRX (Homo sapiens, UniProt O43186 1-299). Conditions: protein: recombinant; tags: N-terminal GST; dsDNA, one strand shown. A digest of the protocol:
as §1

Another assay concerns the target ETV1 (Homo sapiens, UniProt P50549 1-477). The note with it: protein: recombinant; tags: N-terminal GST; dsDNA, one strand shown. The method in brief: as §1
The next assay has as its target T6, ERF (Homo sapiens, UniProt P50548 1-548).
T6 sequence: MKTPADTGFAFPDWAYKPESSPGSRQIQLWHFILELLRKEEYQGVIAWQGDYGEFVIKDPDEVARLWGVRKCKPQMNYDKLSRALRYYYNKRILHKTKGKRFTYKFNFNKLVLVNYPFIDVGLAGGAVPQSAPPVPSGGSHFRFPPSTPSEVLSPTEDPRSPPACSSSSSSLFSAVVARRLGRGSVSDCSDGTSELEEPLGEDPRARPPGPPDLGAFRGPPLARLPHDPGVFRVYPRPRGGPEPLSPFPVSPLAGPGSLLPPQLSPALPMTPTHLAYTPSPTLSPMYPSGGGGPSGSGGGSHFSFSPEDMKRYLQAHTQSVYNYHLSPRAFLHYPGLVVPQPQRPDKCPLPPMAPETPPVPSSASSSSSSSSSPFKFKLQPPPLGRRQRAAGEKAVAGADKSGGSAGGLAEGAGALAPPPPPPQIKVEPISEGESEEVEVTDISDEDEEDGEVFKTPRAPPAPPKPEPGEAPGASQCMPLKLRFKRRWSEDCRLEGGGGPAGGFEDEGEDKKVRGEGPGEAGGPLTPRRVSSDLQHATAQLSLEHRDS
Conditions: protein: recombinant; tags: N-terminal GST; dsDNA, one strand shown. The method in brief:
as §1

In another assay the target is T7, ETV3L (Homo sapiens, UniProt Q6ZN32 1-361).
T7 sequence: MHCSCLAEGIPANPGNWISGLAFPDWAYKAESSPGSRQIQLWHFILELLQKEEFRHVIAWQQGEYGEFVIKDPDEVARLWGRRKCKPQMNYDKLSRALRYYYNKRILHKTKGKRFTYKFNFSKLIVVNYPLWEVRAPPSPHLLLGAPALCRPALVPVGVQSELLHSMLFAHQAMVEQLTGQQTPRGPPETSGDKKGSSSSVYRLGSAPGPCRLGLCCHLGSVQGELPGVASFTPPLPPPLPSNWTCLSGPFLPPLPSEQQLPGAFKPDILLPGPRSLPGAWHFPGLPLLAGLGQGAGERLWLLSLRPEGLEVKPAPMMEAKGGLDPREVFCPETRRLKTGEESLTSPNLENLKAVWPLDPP
Conditions: protein: recombinant; tags: N-terminal GST; dsDNA, one strand shown. The method in brief:
as §1

The target of the next assay is T8, ETS2 (Homo sapiens, UniProt P15036 1-469).
T8 sequence: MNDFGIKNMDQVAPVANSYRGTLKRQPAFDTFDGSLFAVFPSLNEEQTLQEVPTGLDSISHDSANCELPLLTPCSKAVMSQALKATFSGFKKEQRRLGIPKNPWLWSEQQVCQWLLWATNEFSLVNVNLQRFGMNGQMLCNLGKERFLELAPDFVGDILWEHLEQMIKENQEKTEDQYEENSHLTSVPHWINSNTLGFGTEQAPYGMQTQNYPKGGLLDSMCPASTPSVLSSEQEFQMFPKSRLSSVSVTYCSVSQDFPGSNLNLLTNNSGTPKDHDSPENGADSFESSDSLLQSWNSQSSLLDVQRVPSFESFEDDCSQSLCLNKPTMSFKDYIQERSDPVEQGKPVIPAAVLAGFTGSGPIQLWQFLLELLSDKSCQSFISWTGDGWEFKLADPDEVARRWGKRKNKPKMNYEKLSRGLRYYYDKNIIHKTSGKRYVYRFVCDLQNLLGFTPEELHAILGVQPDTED
The note with it: protein: recombinant; tags: N-terminal GST; dsDNA, one strand shown. The method in brief: as §1

In a further assay the target is T9, SPDEF (Homo sapiens, UniProt O95238 1-335).
T9 sequence: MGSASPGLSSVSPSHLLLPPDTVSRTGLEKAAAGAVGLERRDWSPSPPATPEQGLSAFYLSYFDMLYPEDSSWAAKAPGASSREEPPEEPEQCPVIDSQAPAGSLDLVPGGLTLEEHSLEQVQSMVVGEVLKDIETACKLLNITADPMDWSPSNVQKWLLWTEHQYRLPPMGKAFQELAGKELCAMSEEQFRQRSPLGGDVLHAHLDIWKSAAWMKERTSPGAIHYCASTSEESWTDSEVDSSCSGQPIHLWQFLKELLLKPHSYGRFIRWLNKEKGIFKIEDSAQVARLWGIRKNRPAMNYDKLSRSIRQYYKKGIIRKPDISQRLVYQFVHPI
The note with it: protein: recombinant; tags: N-terminal GST; dsDNA, one strand shown. A digest of the protocol: as §1

For the next assay, the target named is T10, ETV7 (Homo sapiens, UniProt Q9Y603 1-341).
T10 sequence: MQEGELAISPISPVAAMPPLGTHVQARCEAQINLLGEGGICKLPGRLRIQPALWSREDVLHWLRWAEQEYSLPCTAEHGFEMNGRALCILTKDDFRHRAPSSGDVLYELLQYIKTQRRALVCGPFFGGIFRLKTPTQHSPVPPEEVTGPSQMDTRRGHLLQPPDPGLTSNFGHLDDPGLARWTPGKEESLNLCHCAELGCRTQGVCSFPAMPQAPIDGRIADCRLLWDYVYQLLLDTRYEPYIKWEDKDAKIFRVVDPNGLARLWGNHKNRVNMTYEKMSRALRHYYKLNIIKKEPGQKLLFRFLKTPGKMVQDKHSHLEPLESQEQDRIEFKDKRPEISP
The note with it: protein: recombinant; tags: N-terminal GST; dsDNA, one strand shown. A digest of the protocol: as §1

For the next assay, the target named is T11, ELF5 (Homo sapiens, UniProt Q9UKW6-2 1-255).
T11 sequence: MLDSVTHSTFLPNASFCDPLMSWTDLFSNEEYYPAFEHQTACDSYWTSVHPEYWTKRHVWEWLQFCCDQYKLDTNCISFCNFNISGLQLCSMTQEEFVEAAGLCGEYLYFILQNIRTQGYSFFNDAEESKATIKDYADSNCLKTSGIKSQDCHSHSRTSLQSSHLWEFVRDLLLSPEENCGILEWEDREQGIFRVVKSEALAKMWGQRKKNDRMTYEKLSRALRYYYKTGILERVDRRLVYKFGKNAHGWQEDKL
The note with it: protein: recombinant; tags: N-terminal GST; dsDNA, one strand shown. The method in brief: as §1

In a further assay the target is T12, ETV3 (Homo sapiens, UniProt P41162-2 1-143).
T12 sequence: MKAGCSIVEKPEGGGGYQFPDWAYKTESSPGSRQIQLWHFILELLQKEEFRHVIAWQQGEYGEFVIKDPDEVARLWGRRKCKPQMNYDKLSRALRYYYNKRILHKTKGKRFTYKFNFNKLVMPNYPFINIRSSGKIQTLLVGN
Conditions: protein: recombinant; tags: N-terminal GST; dsDNA, one strand shown. A digest of the protocol:
as §1

The target in a further assay is ETV6 (Homo sapiens, UniProt P41212 1-452). Conditions: protein: recombinant; tags: N-terminal GST; dsDNA, one strand shown. A digest of the protocol: as §1
Sequence of ETV6 (P41212 whole entry): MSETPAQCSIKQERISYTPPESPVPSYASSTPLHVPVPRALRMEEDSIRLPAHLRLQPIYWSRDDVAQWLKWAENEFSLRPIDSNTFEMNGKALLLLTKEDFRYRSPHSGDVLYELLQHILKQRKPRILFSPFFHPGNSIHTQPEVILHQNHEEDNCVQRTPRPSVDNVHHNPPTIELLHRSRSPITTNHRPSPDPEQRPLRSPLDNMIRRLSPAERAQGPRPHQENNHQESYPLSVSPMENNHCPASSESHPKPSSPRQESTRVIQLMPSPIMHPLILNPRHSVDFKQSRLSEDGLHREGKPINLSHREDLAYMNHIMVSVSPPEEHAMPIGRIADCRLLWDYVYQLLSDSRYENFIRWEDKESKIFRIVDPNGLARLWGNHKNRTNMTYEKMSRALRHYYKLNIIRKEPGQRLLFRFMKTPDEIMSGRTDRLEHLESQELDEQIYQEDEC

Sequence of ETV1 (P50549 whole entry): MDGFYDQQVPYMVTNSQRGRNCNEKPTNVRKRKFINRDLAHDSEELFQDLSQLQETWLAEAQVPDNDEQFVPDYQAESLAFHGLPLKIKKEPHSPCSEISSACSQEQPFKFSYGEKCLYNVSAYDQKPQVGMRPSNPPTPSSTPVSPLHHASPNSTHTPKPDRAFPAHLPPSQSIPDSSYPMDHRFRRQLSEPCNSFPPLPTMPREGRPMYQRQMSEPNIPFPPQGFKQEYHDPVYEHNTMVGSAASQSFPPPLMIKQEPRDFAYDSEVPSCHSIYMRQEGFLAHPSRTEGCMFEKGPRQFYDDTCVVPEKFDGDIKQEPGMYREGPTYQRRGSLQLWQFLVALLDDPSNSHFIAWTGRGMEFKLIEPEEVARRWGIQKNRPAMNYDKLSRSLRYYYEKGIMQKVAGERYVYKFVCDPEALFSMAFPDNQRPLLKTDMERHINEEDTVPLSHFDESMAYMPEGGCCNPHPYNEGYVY
Sequence of CRX (O43186 whole entry): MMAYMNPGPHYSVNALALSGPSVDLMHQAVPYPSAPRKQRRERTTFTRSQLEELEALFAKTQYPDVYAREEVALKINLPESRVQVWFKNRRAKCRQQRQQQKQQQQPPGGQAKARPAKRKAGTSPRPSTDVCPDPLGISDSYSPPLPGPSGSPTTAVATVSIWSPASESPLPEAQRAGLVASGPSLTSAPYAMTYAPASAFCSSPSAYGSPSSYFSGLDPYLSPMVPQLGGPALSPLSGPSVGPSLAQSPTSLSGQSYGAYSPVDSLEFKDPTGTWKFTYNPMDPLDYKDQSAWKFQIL
Sequence of ELF4 (Q99607 whole entry): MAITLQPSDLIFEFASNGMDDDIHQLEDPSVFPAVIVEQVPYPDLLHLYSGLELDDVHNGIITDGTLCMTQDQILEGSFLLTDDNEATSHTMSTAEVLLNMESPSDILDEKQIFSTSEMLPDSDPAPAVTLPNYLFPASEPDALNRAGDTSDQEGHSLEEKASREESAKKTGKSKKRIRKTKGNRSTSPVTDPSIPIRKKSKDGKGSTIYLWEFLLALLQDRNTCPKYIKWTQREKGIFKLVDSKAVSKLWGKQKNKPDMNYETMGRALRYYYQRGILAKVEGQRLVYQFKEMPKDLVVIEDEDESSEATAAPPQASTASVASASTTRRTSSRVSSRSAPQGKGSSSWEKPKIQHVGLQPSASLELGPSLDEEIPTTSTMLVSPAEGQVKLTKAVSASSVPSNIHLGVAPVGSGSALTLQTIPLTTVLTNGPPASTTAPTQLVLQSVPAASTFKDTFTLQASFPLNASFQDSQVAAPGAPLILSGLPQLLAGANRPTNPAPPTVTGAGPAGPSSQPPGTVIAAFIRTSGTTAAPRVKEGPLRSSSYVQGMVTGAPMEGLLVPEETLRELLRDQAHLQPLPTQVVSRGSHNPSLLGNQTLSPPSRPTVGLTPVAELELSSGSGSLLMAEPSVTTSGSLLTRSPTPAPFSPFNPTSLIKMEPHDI
Sequence of HSF1 (Q00613 whole entry): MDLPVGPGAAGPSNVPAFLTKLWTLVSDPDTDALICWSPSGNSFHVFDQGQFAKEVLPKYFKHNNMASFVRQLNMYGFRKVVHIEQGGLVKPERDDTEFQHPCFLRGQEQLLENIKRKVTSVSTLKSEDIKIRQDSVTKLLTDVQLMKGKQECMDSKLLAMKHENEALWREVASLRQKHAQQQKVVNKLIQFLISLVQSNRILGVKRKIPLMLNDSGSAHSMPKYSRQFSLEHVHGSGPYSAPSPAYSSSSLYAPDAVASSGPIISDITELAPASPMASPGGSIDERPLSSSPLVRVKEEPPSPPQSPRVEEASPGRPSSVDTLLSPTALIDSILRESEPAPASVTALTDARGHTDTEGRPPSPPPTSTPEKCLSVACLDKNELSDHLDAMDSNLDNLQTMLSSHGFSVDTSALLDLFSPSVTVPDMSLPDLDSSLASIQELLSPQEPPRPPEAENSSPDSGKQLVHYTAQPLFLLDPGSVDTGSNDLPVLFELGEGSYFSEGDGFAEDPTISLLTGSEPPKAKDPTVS
Sequence of ETV5 (P41161 whole entry): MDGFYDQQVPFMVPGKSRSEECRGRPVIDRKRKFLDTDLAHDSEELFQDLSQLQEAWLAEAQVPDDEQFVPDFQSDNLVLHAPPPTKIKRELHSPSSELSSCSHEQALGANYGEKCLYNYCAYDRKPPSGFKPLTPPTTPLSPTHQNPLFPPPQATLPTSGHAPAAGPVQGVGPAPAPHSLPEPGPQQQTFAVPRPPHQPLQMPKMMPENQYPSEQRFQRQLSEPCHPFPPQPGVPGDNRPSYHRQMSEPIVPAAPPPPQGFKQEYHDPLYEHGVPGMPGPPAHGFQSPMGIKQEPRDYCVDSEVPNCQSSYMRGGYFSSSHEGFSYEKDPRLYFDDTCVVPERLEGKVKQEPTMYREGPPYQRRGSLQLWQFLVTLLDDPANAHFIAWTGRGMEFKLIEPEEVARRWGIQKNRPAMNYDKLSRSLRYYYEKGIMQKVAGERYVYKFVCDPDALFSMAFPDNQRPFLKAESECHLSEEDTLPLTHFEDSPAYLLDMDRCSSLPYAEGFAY

In the case of TTACGG, the binding signal with FEV is 1.22 fold enrichment (6-mer frequency, TF over GST control); in the assay with ETV5 it was 1.27 fold enrichment (6-mer frequency, TF over GST control); with HSF1, 1.43 fold enrichment (6-mer frequency, TF over GST control); with SPIC it was 1.26 fold enrichment (6-mer frequency, TF over GST control); in the assay with ELF4, 1.25 fold enrichment (6-mer frequency, TF over GST control); with ELK4 it was 1.19 fold enrichment (6-mer frequency, TF over GST control). For the same sequence, the binding signal with ETV2 is 1.36 fold enrichment (6-mer frequency, TF over GST control); in the assay with ELF3, 1.35 fold enrichment (6-mer frequency, TF over GST control); with CRX it was 1.86 fold enrichment (6-mer frequency, TF over GST control); with ETV1, 1.25 fold enrichment (6-mer frequency, TF over GST control); with ERF it was 1.36 fold enrichment (6-mer frequency, TF over GST control); with ETV3L it was 1.22 fold enrichment (6-mer frequency, TF over GST control). Further, the binding signal in the assay with ETS2 is 1.43 fold enrichment (6-mer frequency, TF over GST control); in the assay with SPDEF, 1.32 fold enrichment (6-mer frequency, TF over GST control); in the assay with ETV7 it was 1.16 fold enrichment (6-mer frequency, TF over GST control); with ELF5, 1.32 fold enrichment (6-mer frequency, TF over GST control); in the assay with ETV3 it was 1.17 fold enrichment (6-mer frequency, TF over GST control); with ETV6, 1.26 fold enrichment (6-mer frequency, TF over GST control).

(Values after publication PMC7862700, “An all-to-all approach to the identification of sequence-specific readers for epigenetic DNA modifications on cytosine”.)
